Results on 60 compounds are retold here after PubChem BioAssay AID1029 (Sanford-Burnham Center for Chemical Genomics, 2008).

The structures appear in SMILES notation. Screen size: about 110,000 compounds; about 80 (0.07%) were called active. Shown is part of a subset that was picked to be rich in actives. Values without a mark were called inactive.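 The calls were made as follows: active = inhibition above the mean of the plate negative controls plus 5 SD (cut at about 13% in these data); inactive = the rest.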

The assay in a line: blockers of IgG-bead uptake by macrophages – imaging, J774A.1 cells, IgG beads, primary screen (AID 1029).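 Also: phagocytic index as fraction of beads internalized from green versus red external bead signal; plate controls were DMSO negative control for no effect and cytochalasin-D positive control for full effect.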 The conditions noted are these: J774A.1 macrophage IgG-bead phagocytosis, at 5 µM, stronger effect = higher value.
One may read the inhibition as the drop in the measured response relative to a control, in per cent. In the case of `Cc1[nH]n(-c2ccccc2)c(=O)c1/C=N/NC(=O)c1ccoc1C`, the inhibition is 3.58%. The same measure for `O=C(CN1CCSCC1)N/N=C/c1ccc(F)cc1F`: 117% (active); for `NC1=C([N+](=O)[O-])C(c2ccccc2)C2=C(CCCC2=O)O1` (stereo not given): -3.95%; for `O=C(/C=C/c1cccc([N+](=O)[O-])c1)NCCSCc1ccco1`: 6.74%. Turning to `O=C(NC1CCN(Cc2ccccc2)CC1)c1c(F)cccc1F`, the inhibition was 2.58%. Consider `Cc1ccc(NC(=O)CC2S/C(=N/N=C3\CCCc4ccccc43)NC2=O)cc1` (stereo not given), for which the inhibition was -6.09%. The same measure for `CCc1cccc(NC(=O)CCC(=O)O)c1`: -2.13%; for `CNC(=S)N/N=C/c1ccc(OCc2ccccc2)c(Br)c1`: -0.67%. As for `CC1=C(C)CC(C(=O)NNC(=O)c2csc3c2CCC(C(C)(C)C)C3)C(C(=O)O)C1` (stereo not given), the inhibition was -3.56%.

In the case of `S=C(NCCc1ccccc1)NCC1CCCO1` (stereo not given), the inhibition is 2.03%. The value for `COc1ccc(N2C(=O)C(O)C2c2ccc(C)cc2)cc1` (stereo not given) was -1.93%; that for `COc1ccc(OCc2cn3c(C)cc(C)nc3n2)cc1` was -0.34%; that for `O=C(NN1C(=O)C2C3C=CC(O3)C2C1=O)c1ccncc1` (stereo not given) was -4.03%. For `CCC1CCc2c(sc(NC(C)=O)c2C#N)C1` (stereo not given), the inhibition was -7.48%. The same measure for `COc1cc2c(cc1/C=C1/NC(=O)N(c3ccccc3)C1=O)OCO2`: -3.27%; for `O=C(NC(=O)N1CCOCC1)c1ccccc1`: -2.51%. `CC1CN(S(=O)(=O)c2ccc(C(=O)Nc3sccc3C(N)=O)cc2)CC(C)O1` (stereo not given): the inhibition is -5.22%.

Turning to `CCNc1ccc(C(=O)OCC(=O)N2c3ccccc3NC(=O)C2(C)C)cc1[N+](=O)[O-]`, the inhibition was -2.95%.

For the compound `COc1ccc(C2CC(c3ccccc3)=NN2C(=O)CSc2nccc(=O)[nH]2)cc1` (stereo not given), the inhibition is -11.3%. Turning to `Cc1ccccc1C1=NC(C(F)(F)F)(C(F)(F)F)c2c(n(-c3ccc(F)cc3)c(=O)[nH]c2=O)N1`, the inhibition is -2.94%. Turning to `CC(C)(C)NCCCOc1ccc(Cl)cc1C(C)(C)C`, the inhibition was -2.22%. With `Cc1ccccc1Cn1nc(C)c(NC(=O)C(F)(F)F)c1C`, the inhibition was -2.43%. The same measure for `O=C(CNS(=O)(=O)c1ccccc1)NCC(=O)OCc1ccccc1F`: -3.58%; for `O=C(N/N=C/c1coc2ccccc2c1=O)c1cc2ccccc2o1`: -4.52%. The value for `CC(=O)Nc1cccc(/C(C)=N/NC(=O)c2c(-c3ccccc3Cl)noc2C)c1` was -2.62%; that for `COC(=O)c1sc(N)c(C(=O)OC)c1COC(=O)CNS(=O)(=O)c1ccc(C)cc1` was -11.5%; that for `Nc1nc(NC(=O)/C=C/c2ccccc2)nn1-c1ccccc1` was -0.41%.

Regarding `COc1cc(NC(=O)Nc2ccc(C)cc2)cc([N+](=O)[O-])c1`, the inhibition was -5.65%. For the compound `COCCNc1nc(N)c([N+](=O)[O-])c(NCCO)n1`, the inhibition is -3.97%. Consider `COc1ccc2c(CC(=O)OCC(=O)Nc3ccccc3[N+](=O)[O-])coc2c1`, for which the inhibition was -0.7%. The value for `CCc1ccc(C2N3CC4([N+](=O)[O-])CN2CC([N+](=O)[O-])(C3)C4(C)C)cc1` (stereo not given) was -13.9%; that for `Cc1ccc(Sc2ccncc2S(N)(=O)=O)cc1` was -3.16%; that for `CC(=O)Nc1ccc(S(=O)(=O)NC2(C(F)(F)F)C(=O)Nc3c2c(=O)[nH]c(=O)n3Cc2ccccc2)cc1` (stereo not given) was -1.92%. Take `Cc1nc(-c2ccccc2)cn2c1nc1ccccc12`: the inhibition is -5.21%. The same measure for `COc1ccccc1OCc1ccc(C(=O)N2CCN(C)CC2)o1`: 0.11%; for `O=C(CSc1nnc(-c2ccncc2)o1)NCc1ccc(Cl)cc1`: -5.78%. With `CN(c1nc2ccccc2n2c(-c3ccco3)nnc12)S(=O)(=O)c1ccccc1`, the inhibition was 14.8% [artifact] (active).

With `CCNS(=O)(=O)c1ccc(NC(=O)c2cncc(Br)c2)cc1`, the inhibition was -7.43%. The same measure for `COCCNC(=S)N/N=C/c1c(C)[nH]c2ccccc12`: -8.64%; for `Cc1ccc2c(c1)C1CN(C)CCC1N2C(=O)c1ccccc1NS(=O)(=O)c1ccc(F)cc1C` (stereo not given): -3.92%. The value for `COc1ccc(C)cc1NC(=O)C(OC(=O)c1cccc(S(=O)(=O)N(C)c2ccccc2)c1)c1ccccc1` (stereo not given) was -5.86%; that for `Cc1nn(Cc2ccc(Cl)cc2)c(Cl)c1/C=N/NC(=O)c1cccnc1` was -2.24%; that for `C=CCn1c(CCNC(=O)c2cccs2)n[nH]c1=S` was -0.81%. On to `CCCc1nc(SCC(=O)Nc2ccc(S(=O)(=O)N(C)C)cc2)c2ccccc2n1`, for which the inhibition is -8.66%. The value for `N=C1C(=O)OCC1c1ccccc1NC(=O)CN1CCCCC1` (stereo not given) was -1.24%; that for `Cc1ccc(S(=O)(=O)N(Cc2ccc(Cl)cc2)c2ccccc2C(=O)NCc2cccnc2)cc1` was -8.82%; that for `COc1ccc(/C=C/C(=O)OCC(=O)NCc2cccs2)cc1OC` was -8.33%.

Regarding `CN(C)C(CNC(=O)c1ccc(S(=O)(=O)NCc2ccco2)cc1)c1ccccc1` (stereo not given), the inhibition is -2.95%.

Turning to `O=C(NC(=S)Nc1cc(C(F)(F)F)ccc1N1CCOCC1)c1ccc(-c2cccc(Cl)c2)o1`, the inhibition is -11.9%.

In the case of `Cc1cc(F)ccc1S(=O)(=O)Nc1ncnc2scc(-c3ccc(F)cc3)c12`, the inhibition is 0.71%. The value for `O=C(N/N=C/c1ccc2c(c1)OCO2)c1ccc(Cn2cc([N+](=O)[O-])cn2)o1` was -3.46%.

Turning to `COC(=O)c1ccccc1NS(=O)(=O)c1ccc2[nH]c(=O)[nH]c2c1`, the inhibition is -2.75%. For the compound `O=C1OC(OC(=O)c2ccccc2Br)C(N2CCOCC2)=C1Cl` (stereo not given), the inhibition was -11.1%. As to `CCN(CC)CCNCc1ccc(OCc2ccc(Cl)nc2)c(OC)c1`, the inhibition is -2.95%. The value for `COc1cc(/C=C/C(=O)N2c3ccccc3Sc3ccc(C(F)(F)F)cc32)cc(OC)c1OC` was -3.45%; that for `O=C(NNC(=O)c1cc2c(s1)CCCC2)c1ccccc1` was -4.32%. Consider `COc1ccc(NC(=S)NC2CCS(=O)(=O)C2)cc1` (stereo not given), for which the inhibition is -3.06%.

On to `NS(=O)(=O)c1ccc(N=Cc2ccc(Br)s2)cc1`, for which the inhibition was -3.71%.

As to `C/C(=N\NC(=O)c1ccc(CSc2nc(C)cc(C)n2)cc1)C1CCCCC1`, the inhibition is -4.86%. `COc1ccc(NC(C(=O)Nc2cccc(C(C)=O)c2)c2ccccc2)cc1` (stereo not given): the inhibition was -15.7%.
